In PubChem BioAssay (NCI) one finds growth data, which are given here for 8 compounds.

Test systems include HCT-15 colon; HT29 colon; SNB-75 CNS; SNB-19 CNS; U251 CNS; PC-3 prostate; SK-MEL-5 melanoma; UACC-62 melanoma; LOX IMVI melanoma; SK-MEL-28 melanoma; SK-MEL-2 melanoma; EKVX NSCLC; SN12C renal; UO-31 renal; TK-10 renal; ACHN renal; CAKI-1 renal; A498 renal; CCRF-CEM leukemia; MOLT-4 leukemia.
Holding throughout (test): NCI-60 one-dose screen, 48 h (100 = growth as untreated, 0 = no growth, -100 = all killed)
Holding throughout (conditions): 10 µM

About 83,000 compounds went through this panel and 20% of them were active in at least one assay; those are over-represented in the sample as a whole.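 Testing used 96-well plates and a 48-hour single-concentration exposure. Example: -40 means 40% of the starting cells died.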 Values without a mark were called inactive. Activity calls are given as the source filed them. The calls were made as follows: active = growth percent below 10; inactive = the rest.

Turning to `O=C(c1ccc(O)cc1)C1[C@H](c2ccc(Br)cc2)[C@@H](c2ccccc2)NC12C(=O)Nc1ccccc12` (stereo not given in full), the growth in the assay with HCT-15 colon was 24.6%; in the assay on HT29 colon, -9.34% (active); in the assay on SNB-75 CNS it was 46.5%; with SNB-19 CNS, 47.8%; in the assay with U251 CNS it was 22%; in the assay with PC-3 prostate, 32.1%. Further, the growth in the assay with SK-MEL-5 melanoma is 30.1%; with UACC-62 melanoma, 50.9%; in the assay with LOX IMVI melanoma it was -96.9% (active); with SK-MEL-28 melanoma, 78.5%; in the assay on SK-MEL-2 melanoma it was 55.7%; with EKVX NSCLC, 28%. The growth in the assay on SN12C renal was 23.5%; in the assay on UO-31 renal, 18.9%; in the assay on TK-10 renal, 35.9%; with ACHN renal, 6.89% (active); in the assay with CAKI-1 renal, 22.6%; in the assay on A498 renal, 37%. For the same compound, the growth in the assay with CCRF-CEM leukemia is 36.3%; in the assay on MOLT-4 leukemia it was 16.3%.
Regarding `O=C(CSc1nnc(-c2c[nH]c3ccccc23)n1-c1ccccc1)Nc1ccc(C(=O)/C=C/c2ccccc2Cl)cc1`, the growth in the assay on HCT-15 colon is 67%; in the assay with HT29 colon, 91.6%; in the assay on SNB-75 CNS, 80.3%; in the assay on SNB-19 CNS, 84.8%; in the assay with U251 CNS, 65.7%; with PC-3 prostate it was 61.2%. The growth is 89.8% in the assay on SK-MEL-5 melanoma; 72.1% in the assay with UACC-62 melanoma; 56.6% in the assay on LOX IMVI melanoma; 96.3% in the assay with SK-MEL-28 melanoma; 93.5% with SK-MEL-2 melanoma; 67.2% with EKVX NSCLC. The growth was 84.5% with SN12C renal; 51.6% in the assay with UO-31 renal; 103% in the assay on TK-10 renal; 74.5% in the assay with ACHN renal; 74% in the assay on CAKI-1 renal; 101% in the assay with A498 renal. Further, the figures for the growth with CCRF-CEM leukemia and in the assay with MOLT-4 leukemia were 88.2% and 55.6%, respectively.
Regarding `Cc1ccc(-c2cc(C(=O)N=Nc3c(O)[nH]c4ccccc34)c3ccccc3n2)cc1`, the growth is 7.91% (active) in the assay on HCT-15 colon; 37.9% with HT29 colon; 85.7% with SNB-75 CNS; 58% in the assay with SNB-19 CNS; 27.2% in the assay on U251 CNS; 48.5% in the assay on PC-3 prostate. Further, the growth was 36.9% in the assay with SK-MEL-5 melanoma; 61.6% with UACC-62 melanoma; -40.4% (active) in the assay with LOX IMVI melanoma; 59.4% in the assay on SK-MEL-28 melanoma; 101% in the assay with SK-MEL-2 melanoma; 38.4% with EKVX NSCLC. For the same compound, the growth in the assay with SN12C renal was -9.28% (active); in the assay on UO-31 renal, 51.6%; in the assay with TK-10 renal, 63.4%; with ACHN renal it was 25.8%; in the assay on CAKI-1 renal, 24.3%; in the assay with A498 renal, 88.2%. Moreover, the growth with CCRF-CEM leukemia was 22.9%; with MOLT-4 leukemia, 31.7%.
Take `CCCn1c(=O)c2[nH]c(-c3ccc(OCc4nc5ccc(C(F)(F)F)cc5[nH]4)cc3)nc2n(CCC)c1=O`: the growth in the assay on HCT-15 colon was 23.1%; with HT29 colon, 62%; with SNB-75 CNS, 84.6%; in the assay with SNB-19 CNS, 71.5%; with U251 CNS, 37.6%; in the assay with PC-3 prostate, 33.2%. Further, the growth with SK-MEL-5 melanoma is 37.1%; in the assay with UACC-62 melanoma, 6.48% (active); with LOX IMVI melanoma, 35.5%; in the assay with SK-MEL-28 melanoma it was 58.4%; with SK-MEL-2 melanoma, 66.8%; in the assay on EKVX NSCLC, 53.2%. In addition, the growth in the assay with SN12C renal was 53.5%; in the assay with UO-31 renal, 52.1%; in the assay with TK-10 renal, 96.2%; in the assay with ACHN renal, 64.7%; in the assay on CAKI-1 renal it was 43.6%; in the assay on A498 renal, 51.1%. Further, the growth in the assay on CCRF-CEM leukemia is 35.3%; in the assay with MOLT-4 leukemia it was 11.5%.
On to `C=C[C@@]12CN3CC[C@]1(O)[C@@](C(=O)OC)(CO2)c1[nH]c2ccccc2c1C3`, for which the growth in the assay with HCT-15 colon is 63.7%; with HT29 colon it was 92.7%; with SNB-75 CNS, 105%; in the assay with SNB-19 CNS it was 84.4%; in the assay on U251 CNS, 81.8%; in the assay with PC-3 prostate it was 41.3%. Also, the growth in the assay with SK-MEL-5 melanoma was 18.3%; with UACC-62 melanoma, 63.9%; in the assay on LOX IMVI melanoma it was 67.2%; with SK-MEL-28 melanoma, 89.4%; in the assay on SK-MEL-2 melanoma, 86.1%; with EKVX NSCLC, 53.5%. Further, the growth was 67.5% in the assay on SN12C renal; 69.5% in the assay with UO-31 renal; 97% with TK-10 renal; 73.6% with ACHN renal; 70.1% with CAKI-1 renal; 81.8% in the assay with A498 renal. For the same compound, the growth in the assay with CCRF-CEM leukemia was 55.3%; with MOLT-4 leukemia, 76.7%.
On to `CCCn1c(=O)c2[nH]c(-c3ccc(OCc4nc5ccc(C)cc5[nH]4)cc3)nc2n(CCC)c1=O`, for which the growth with HCT-15 colon is 23.5%; in the assay on HT29 colon, 38.7%; in the assay on SNB-75 CNS, -38.1% (active); in the assay with SNB-19 CNS, 34%; in the assay on U251 CNS it was 6.38% (active); in the assay with PC-3 prostate it was 39.2%. Moreover, the growth with SK-MEL-5 melanoma is 12.8%; in the assay on UACC-62 melanoma, 2.25% (active); in the assay on LOX IMVI melanoma it was -20.3% (active); in the assay on SK-MEL-28 melanoma, 39.9%; in the assay on SK-MEL-2 melanoma, 52.1%; with EKVX NSCLC, 9.33% (active). The growth is -5.67% (active) in the assay on SN12C renal; -91% (active) with UO-31 renal; -51.8% (active) in the assay with TK-10 renal; -88.2% (active) in the assay with ACHN renal; 6.1% (active) in the assay with CAKI-1 renal; -79.8% (active) in the assay on A498 renal. Besides, the growth in the assay on CCRF-CEM leukemia is 46.8%; with MOLT-4 leukemia, 15.2%.
As for `Oc1ccc(/C=C2\CCCc3cc4ccc(O)cc4[o+]c32)c(O)c1`, the growth in the assay on HCT-15 colon was 10.1%; in the assay on HT29 colon, 88.5%; in the assay on SNB-75 CNS, 91.9%; in the assay on SNB-19 CNS, 58%; in the assay with U251 CNS, 8.94% (active); in the assay with PC-3 prostate, 28.8%. Further, the growth was 69.6% with SK-MEL-5 melanoma; 25% with UACC-62 melanoma; -31.1% (active) with LOX IMVI melanoma; 33.9% in the assay on SK-MEL-28 melanoma; 37.2% in the assay with SK-MEL-2 melanoma; 65.9% in the assay on EKVX NSCLC. Besides, the growth is 26.5% in the assay with SN12C renal; 51.9% in the assay with UO-31 renal; 92.3% with TK-10 renal; 29.3% in the assay with ACHN renal; 40.2% in the assay with CAKI-1 renal; 130% with A498 renal. Also, the results for the growth with CCRF-CEM leukemia and with MOLT-4 leukemia were 39% and 28.5%, respectively.
In the case of `CN1C/C(=C\c2ccc(O)cc2O)c2[o+]c3cc(O)ccc3cc2C1`, the growth in the assay with HCT-15 colon is 21.9%; with HT29 colon it was 44.4%; in the assay with SNB-75 CNS it was 60.5%; with SNB-19 CNS, 42.1%; in the assay with U251 CNS, 14%; in the assay with PC-3 prostate, 65.8%. The growth was 57.9% in the assay with SK-MEL-5 melanoma; 47.5% in the assay with UACC-62 melanoma; -66.7% (active) in the assay with LOX IMVI melanoma; 17.3% with SK-MEL-28 melanoma; 46.5% in the assay on SK-MEL-2 melanoma; 78% with EKVX NSCLC. The growth is 39.9% with SN12C renal; 63.6% in the assay with UO-31 renal; 82.4% with TK-10 renal; 71.9% with ACHN renal; 70.1% in the assay with CAKI-1 renal; 117% in the assay on A498 renal. Moreover, the results for the growth in the assay with CCRF-CEM leukemia and with MOLT-4 leukemia were 41.1% and 37.8%, respectively.
